AC50 data for one compound are collected here from PubChem BioAssay AID2283105 (EPA ToxCast).

This test has as its target human CYP2E1, CYP2E1 (gene 1571) (UniProt P05181). The test can be described thus: NVS_ADME_hCYP2E1: NovaScreen (NVS) CYP450-related Enzyme Activity (ADME) Assay for human CYP2E1. The protocol: NVS_ADME_hCYP2E1 is a biochemical, single-readout assay that uses extracted gene-proteins in a cell-free assay. Measurements were taken 0.5 hour after chemical dosing in a 96-well plate.NVS_ADME_hCYP2E1 is one of one assay component(s) measured or calculated from the NVS_ADME_hCYP2E1 assay. It is designed to make measurements of enzyme activity, a form of enzyme reporter, as detected with fluorescence intensity signals by Fluorescence technology.Data from the assay component NVS_ADME_hCYP2E1 was analyzed into 1 assay endpoint. This assay endpoint, NVS_ADME_hCYP2E1, was analyzed in the positive analysis fitting direction relative to Acetonitrile as the negative control and baseline of activity. Using a type of enzyme reporter, loss-of-signal activity can be used to understand changes in the enzymatic activity as they relate to the gene CYP2E1. Furthermore, this assay endpoint can be referred to as a primary readout, because this assay has produced multiple assay endpoints where this one serves a enzymatic activity function. To generalize the intended target to other relatable targets, this assay endpoint is annotated to the cyp intended target family, where the subfamily is xenobiotic metabolism. […]

Active and inactive are the calls of the source. The calls were made as follows: active = hit-call score of the fitted dose curve at least 0.9, where 1 is the maximum; inactive = score below 0.9.

human CYP2E1, CYP2E1 (gene 1571), sequence (P05181 whole entry, looked up): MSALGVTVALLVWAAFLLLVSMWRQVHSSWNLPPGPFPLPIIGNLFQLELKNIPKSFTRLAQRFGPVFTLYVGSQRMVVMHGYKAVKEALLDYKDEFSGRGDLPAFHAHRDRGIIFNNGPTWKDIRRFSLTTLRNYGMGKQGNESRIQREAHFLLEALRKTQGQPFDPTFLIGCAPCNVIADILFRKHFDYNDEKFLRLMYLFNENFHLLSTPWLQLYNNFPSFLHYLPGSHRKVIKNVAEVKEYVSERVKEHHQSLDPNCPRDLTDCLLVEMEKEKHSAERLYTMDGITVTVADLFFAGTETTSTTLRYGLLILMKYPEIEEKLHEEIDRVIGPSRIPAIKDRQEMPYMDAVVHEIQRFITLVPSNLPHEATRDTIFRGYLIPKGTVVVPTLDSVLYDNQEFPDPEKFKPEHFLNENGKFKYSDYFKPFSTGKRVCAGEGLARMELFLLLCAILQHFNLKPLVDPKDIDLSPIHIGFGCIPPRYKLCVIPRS

Turning to `N#CSCSc1nc2ccccc2s1`, the half-maximal activity concentration (AC50) – broadly, the midpoint of the concentration-response curve, whichever way the signal moves – was 5.32 µM (active).
